Results: paper PMC7862700, “An all-to-all approach to the identification of sequence-specific readers for epigenetic DNA modifications on cytosine”

Experiments:
Assay in all cases: DAPPL (digital affinity profiling via proximity ligation, sequencing); 10 mM Tris-HCl pH 7.5, 50 mM NaCl, 1 mM DTT, 4% glycerol, room temperature, 30 min; GST-TFs on glutathione beads, 16-mer random dsDNA library, 0.1% formaldehyde crosslink after washing; high values mean tight binding
FLI1 = target: T1, FLI1 (Homo sapiens, UniProt Q01543 1-452); conditions: protein: recombinant; tags: N-terminal GST; dsDNA, one strand shown
T1 sequence: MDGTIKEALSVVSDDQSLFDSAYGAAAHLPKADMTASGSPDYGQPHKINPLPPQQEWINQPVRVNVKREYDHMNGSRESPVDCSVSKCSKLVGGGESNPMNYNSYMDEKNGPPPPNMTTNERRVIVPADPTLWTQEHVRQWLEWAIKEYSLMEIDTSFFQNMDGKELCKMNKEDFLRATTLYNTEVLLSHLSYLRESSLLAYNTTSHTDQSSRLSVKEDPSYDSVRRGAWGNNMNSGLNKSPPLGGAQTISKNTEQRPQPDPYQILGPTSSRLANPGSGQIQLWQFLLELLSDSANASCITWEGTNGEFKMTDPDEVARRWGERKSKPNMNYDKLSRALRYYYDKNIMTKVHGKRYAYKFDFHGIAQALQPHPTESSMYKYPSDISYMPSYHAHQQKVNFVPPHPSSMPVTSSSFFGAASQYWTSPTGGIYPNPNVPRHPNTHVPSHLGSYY
Method in brief: (§1)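 The binding signal reported is, for every hexamer, its read frequency for a factor over its read frequency for the tag-only sample. Reads came from pools of yeast-expressed, GST-fused human transcription factors on glutathione beads, barcoded with DNA and mixed with that sample, which were incubated with 200 nmole of a random double-stranded 16-mer DNA library in Tris/NaCl/DTT/glycerol buffer at room temperature for 30 min. After washing, the pools were crosslinked with 0.1% formaldehyde, proximity-ligated with BsaI/T4 ligase for 1 h at 37 °C, PCR-amplified and sequenced on an Illumina NextSeq500.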

ELK1 = target: T2, ELK1 (Homo sapiens, UniProt P19419 1-428); conditions: protein: recombinant; tags: N-terminal GST; dsDNA, one strand shown
T2 sequence: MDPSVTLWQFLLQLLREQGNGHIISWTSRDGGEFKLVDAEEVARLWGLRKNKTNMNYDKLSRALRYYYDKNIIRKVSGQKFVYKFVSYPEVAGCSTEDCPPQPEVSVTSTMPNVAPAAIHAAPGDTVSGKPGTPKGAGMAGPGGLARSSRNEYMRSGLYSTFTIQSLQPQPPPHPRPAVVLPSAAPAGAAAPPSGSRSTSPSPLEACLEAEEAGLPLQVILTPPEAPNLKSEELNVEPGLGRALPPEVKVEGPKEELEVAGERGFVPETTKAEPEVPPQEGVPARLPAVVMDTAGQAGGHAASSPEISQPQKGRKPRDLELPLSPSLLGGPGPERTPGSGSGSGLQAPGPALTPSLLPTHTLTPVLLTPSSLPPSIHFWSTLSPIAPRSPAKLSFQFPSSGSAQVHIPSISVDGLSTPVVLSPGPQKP
Method in brief: as §1

GABPA = target: T3, GABPA (Homo sapiens, UniProt Q06546 1-454); conditions: protein: recombinant; tags: N-terminal GST; dsDNA, one strand shown
T3 sequence: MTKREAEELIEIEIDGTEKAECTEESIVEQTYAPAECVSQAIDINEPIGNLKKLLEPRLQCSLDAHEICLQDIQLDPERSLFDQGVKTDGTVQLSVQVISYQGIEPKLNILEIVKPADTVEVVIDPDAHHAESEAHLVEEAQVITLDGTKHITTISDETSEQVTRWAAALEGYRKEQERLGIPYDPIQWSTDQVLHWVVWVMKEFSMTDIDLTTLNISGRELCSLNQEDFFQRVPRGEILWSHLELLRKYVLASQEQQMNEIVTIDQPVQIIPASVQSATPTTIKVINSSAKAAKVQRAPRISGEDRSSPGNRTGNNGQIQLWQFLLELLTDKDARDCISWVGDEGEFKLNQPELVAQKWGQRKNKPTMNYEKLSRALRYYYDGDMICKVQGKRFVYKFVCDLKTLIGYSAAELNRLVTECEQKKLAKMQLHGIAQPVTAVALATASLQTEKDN
Method in brief: as §1

ERG = target: T4, ERG (Homo sapiens, UniProt P11308 1-479); conditions: protein: recombinant; tags: N-terminal GST; dsDNA, one strand shown
T4 sequence: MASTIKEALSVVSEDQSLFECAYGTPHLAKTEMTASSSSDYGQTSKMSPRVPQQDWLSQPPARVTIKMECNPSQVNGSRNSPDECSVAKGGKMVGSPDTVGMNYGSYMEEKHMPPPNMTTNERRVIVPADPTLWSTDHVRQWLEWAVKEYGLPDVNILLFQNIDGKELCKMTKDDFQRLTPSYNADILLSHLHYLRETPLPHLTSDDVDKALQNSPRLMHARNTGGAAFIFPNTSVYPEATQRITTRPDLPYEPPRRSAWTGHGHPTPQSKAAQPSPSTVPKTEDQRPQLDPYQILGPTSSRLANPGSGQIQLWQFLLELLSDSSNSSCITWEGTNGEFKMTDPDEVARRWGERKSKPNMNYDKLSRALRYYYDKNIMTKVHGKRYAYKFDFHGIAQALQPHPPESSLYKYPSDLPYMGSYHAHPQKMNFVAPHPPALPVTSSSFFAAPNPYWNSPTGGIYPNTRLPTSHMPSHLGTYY
Method in brief: as §1

ELF1 = ELF1 (Homo sapiens, UniProt P32519 1-619); conditions: protein: recombinant; tags: N-terminal GST; dsDNA, one strand shown
ELF1, sequence (P32519 whole entry): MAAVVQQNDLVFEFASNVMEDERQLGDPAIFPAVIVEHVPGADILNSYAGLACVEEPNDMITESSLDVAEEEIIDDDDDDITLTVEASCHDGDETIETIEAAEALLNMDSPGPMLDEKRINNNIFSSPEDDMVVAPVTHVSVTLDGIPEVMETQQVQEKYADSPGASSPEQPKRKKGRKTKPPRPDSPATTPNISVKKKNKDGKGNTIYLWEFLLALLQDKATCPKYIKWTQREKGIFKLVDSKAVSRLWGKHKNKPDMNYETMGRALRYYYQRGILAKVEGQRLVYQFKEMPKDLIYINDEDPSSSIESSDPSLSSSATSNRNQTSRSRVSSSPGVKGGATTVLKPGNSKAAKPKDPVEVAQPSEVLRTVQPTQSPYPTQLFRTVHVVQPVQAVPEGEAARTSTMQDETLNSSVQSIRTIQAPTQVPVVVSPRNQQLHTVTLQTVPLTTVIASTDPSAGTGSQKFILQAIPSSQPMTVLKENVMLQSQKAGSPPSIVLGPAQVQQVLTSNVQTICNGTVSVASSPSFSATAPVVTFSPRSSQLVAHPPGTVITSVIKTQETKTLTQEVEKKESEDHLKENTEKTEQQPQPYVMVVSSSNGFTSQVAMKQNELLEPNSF
Method in brief: as §1

EHF = target: T5, EHF (Homo sapiens, UniProt Q9NZC4 1-300); conditions: protein: recombinant; tags: N-terminal GST; dsDNA, one strand shown
T5 sequence: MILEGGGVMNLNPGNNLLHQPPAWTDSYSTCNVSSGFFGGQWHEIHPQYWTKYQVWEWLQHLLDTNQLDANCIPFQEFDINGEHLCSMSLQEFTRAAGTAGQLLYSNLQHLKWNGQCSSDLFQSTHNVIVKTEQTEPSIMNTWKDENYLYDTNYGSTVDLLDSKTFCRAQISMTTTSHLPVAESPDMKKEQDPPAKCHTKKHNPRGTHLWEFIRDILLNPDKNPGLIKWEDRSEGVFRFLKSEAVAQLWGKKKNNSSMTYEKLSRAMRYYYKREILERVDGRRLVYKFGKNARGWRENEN
Method in brief: as §1

SPIB = SPIB (Homo sapiens, UniProt Q01892 1-262); conditions: protein: recombinant; tags: N-terminal GST; dsDNA, one strand shown
SPIB, sequence (Q01892 whole entry): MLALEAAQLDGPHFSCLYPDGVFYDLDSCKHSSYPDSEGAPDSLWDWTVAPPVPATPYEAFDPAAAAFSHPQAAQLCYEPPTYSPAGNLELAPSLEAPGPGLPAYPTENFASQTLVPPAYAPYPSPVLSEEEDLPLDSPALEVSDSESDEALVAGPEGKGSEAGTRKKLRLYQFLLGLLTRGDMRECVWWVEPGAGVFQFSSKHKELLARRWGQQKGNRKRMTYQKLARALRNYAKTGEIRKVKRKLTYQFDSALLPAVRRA
Method in brief: as §1

ELK3 = target: T6, ELK3 (Homo sapiens, UniProt P41970 1-407); conditions: protein: recombinant; tags: N-terminal GST; dsDNA, one strand shown
T6 sequence: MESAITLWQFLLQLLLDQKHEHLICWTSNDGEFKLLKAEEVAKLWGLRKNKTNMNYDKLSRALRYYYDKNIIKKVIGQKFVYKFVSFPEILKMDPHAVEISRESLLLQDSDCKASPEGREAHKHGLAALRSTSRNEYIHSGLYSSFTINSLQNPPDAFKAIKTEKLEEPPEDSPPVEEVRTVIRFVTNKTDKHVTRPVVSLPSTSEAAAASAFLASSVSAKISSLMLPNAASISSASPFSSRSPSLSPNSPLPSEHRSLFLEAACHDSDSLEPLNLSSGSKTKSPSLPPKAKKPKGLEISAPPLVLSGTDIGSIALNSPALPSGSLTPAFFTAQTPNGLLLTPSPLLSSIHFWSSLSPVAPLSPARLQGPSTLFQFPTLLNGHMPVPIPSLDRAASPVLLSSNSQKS
Method in brief: as §1

FEV = target: T7, FEV (Homo sapiens, UniProt Q99581 1-238); conditions: protein: recombinant; tags: N-terminal GST; dsDNA, one strand shown
T7 sequence: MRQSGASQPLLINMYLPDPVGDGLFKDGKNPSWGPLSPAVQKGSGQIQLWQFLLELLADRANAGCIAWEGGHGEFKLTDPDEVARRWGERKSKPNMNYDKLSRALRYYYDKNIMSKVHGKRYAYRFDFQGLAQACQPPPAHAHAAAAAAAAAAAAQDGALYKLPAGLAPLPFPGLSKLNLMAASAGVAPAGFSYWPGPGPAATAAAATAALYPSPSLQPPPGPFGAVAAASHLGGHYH
Method in brief: as §1

ETV5 = ETV5 (Homo sapiens, UniProt P41161 1-510); conditions: protein: recombinant; tags: N-terminal GST; dsDNA, one strand shown
ETV5, sequence (P41161 whole entry): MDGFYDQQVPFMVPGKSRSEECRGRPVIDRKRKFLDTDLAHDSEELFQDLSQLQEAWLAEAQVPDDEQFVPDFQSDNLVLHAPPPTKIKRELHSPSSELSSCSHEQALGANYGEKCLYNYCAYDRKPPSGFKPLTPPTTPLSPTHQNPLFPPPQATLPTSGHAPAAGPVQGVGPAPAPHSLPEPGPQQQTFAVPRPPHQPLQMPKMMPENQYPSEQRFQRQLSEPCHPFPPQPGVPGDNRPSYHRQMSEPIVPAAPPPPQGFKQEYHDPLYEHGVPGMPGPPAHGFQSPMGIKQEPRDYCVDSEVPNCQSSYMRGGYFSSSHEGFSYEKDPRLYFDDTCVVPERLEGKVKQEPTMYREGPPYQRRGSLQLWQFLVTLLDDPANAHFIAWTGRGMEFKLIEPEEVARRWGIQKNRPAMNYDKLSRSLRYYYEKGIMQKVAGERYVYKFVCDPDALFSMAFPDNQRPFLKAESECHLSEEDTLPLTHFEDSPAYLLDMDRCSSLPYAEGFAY
Method in brief: as §1

HSF1 = HSF1 (Homo sapiens, UniProt Q00613 1-529); conditions: protein: recombinant; tags: N-terminal GST; chain copies: 3; dsDNA, one strand shown
HSF1, sequence (Q00613 whole entry): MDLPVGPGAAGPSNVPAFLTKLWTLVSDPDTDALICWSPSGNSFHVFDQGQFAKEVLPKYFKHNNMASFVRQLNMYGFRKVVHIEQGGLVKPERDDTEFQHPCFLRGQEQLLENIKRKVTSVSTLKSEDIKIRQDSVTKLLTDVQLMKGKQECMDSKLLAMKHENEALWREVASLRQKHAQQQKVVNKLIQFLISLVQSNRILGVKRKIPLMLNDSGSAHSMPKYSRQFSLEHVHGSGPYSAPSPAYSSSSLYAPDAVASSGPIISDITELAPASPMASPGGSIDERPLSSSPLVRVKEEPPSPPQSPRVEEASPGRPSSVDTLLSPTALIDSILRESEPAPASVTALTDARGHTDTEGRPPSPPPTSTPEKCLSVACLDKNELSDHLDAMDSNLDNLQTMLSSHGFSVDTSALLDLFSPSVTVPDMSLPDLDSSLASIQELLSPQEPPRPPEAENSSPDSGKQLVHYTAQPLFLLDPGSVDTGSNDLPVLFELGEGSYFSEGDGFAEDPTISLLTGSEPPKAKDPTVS
Method in brief: as §1

SPIC = target: T8, SPIC (Homo sapiens, UniProt Q8N5J4 1-248); conditions: protein: recombinant; tags: N-terminal GST; dsDNA, one strand shown
T8 sequence: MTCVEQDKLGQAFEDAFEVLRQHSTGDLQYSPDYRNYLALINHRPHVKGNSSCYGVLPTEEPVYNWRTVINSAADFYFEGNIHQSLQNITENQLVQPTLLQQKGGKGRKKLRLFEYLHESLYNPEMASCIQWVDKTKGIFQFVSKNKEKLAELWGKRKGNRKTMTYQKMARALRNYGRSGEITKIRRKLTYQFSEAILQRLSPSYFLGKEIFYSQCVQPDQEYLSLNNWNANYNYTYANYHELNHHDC
Method in brief: as §1

ELF4 = ELF4 (Homo sapiens, UniProt Q99607 1-663); conditions: protein: recombinant; tags: N-terminal GST; dsDNA, one strand shown
ELF4, sequence (Q99607 whole entry): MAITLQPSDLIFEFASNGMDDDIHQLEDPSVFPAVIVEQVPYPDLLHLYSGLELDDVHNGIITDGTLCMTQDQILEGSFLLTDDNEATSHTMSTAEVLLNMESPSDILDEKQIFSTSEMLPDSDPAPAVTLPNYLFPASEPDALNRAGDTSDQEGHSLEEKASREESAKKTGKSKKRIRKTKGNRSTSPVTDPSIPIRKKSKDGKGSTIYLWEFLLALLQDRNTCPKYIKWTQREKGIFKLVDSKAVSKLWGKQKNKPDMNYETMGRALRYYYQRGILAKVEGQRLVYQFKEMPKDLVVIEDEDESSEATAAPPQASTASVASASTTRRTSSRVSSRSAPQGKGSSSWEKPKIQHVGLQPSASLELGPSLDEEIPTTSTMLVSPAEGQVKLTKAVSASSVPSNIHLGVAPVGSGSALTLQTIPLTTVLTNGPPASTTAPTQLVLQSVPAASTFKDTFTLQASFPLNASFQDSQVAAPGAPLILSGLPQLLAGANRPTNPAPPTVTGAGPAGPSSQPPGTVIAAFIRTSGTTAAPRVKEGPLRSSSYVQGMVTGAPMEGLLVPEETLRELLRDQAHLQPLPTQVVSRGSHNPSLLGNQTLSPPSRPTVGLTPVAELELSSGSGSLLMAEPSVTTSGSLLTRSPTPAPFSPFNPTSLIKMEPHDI
Method in brief: as §1

ELK4 = target: T9, ELK4 (Homo sapiens, UniProt P28324-2 1-405); conditions: protein: recombinant; tags: N-terminal GST; dsDNA, one strand shown
T9 sequence: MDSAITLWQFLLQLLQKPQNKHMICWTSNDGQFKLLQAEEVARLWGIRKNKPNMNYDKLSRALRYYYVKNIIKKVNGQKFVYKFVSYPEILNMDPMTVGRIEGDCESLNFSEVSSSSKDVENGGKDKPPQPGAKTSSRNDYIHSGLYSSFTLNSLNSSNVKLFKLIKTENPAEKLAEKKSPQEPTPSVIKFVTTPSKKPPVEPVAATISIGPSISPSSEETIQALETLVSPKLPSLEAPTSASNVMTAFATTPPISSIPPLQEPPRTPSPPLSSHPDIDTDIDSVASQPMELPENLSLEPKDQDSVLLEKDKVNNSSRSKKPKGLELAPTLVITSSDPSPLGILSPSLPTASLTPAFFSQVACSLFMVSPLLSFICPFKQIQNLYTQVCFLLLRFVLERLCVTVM
Method in brief: as §1

ETV2 = target: T10, ETV2 (Homo sapiens, UniProt O00321 1-342); conditions: protein: recombinant; tags: N-terminal GST; dsDNA, one strand shown
T10 sequence: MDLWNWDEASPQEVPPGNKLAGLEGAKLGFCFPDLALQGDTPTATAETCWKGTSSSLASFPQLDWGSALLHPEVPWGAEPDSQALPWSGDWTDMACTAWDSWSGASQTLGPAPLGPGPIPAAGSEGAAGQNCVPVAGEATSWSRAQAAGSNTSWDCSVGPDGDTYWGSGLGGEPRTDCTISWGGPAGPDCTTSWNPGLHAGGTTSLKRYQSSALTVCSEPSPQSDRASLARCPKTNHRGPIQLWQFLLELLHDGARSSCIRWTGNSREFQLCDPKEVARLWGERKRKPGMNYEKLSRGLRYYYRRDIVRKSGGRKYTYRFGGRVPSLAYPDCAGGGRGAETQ
Method in brief: as §1

ELF3 = target: T11, ELF3 (Homo sapiens, UniProt P78545 1-371); conditions: protein: recombinant; tags: N-terminal GST; dsDNA, one strand shown
T11 sequence: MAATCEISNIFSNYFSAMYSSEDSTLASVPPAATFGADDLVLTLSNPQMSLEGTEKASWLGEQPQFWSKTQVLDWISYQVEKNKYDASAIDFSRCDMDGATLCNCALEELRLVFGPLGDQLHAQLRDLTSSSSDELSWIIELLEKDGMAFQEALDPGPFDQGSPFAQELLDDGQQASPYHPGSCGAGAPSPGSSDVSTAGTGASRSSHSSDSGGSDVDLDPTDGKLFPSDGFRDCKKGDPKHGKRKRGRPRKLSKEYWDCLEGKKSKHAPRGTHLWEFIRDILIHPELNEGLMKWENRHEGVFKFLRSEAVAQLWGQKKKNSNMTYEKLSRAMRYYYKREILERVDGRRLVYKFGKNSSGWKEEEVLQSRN
Method in brief: as §1

ETV1 = ETV1 (Homo sapiens, UniProt P50549 1-477); conditions: protein: recombinant; tags: N-terminal GST; dsDNA, one strand shown
ETV1, sequence (P50549 whole entry): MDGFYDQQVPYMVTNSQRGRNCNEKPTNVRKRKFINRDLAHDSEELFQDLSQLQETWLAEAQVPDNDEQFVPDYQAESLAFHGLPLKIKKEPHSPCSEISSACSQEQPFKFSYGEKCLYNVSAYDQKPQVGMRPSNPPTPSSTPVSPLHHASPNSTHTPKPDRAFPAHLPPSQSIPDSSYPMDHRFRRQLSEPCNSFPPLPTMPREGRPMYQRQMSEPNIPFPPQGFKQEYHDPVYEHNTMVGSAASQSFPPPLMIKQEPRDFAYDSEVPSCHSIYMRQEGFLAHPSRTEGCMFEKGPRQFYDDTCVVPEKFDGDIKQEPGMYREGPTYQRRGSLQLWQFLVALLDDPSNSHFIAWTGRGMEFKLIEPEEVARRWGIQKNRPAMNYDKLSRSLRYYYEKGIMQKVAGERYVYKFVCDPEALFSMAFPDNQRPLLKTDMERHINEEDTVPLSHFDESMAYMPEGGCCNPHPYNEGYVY
Method in brief: as §1

GCACGA
binding signal (FLI1): 1.14 fold enrichment (6-mer frequency, TF over GST control)
binding signal (ELK1): 1.02 fold enrichment (6-mer frequency, TF over GST control)
binding signal (GABPA): 1.23 fold enrichment (6-mer frequency, TF over GST control)
binding signal (ERG): 1.02 fold enrichment (6-mer frequency, TF over GST control)
binding signal (ELF1): 1.05 fold enrichment (6-mer frequency, TF over GST control)
binding signal (EHF): 1.09 fold enrichment (6-mer frequency, TF over GST control)
binding signal (SPIB): 1.08 fold enrichment (6-mer frequency, TF over GST control)
binding signal (ELK3): 1 fold enrichment (6-mer frequency, TF over GST control)
binding signal (FEV): 1.09 fold enrichment (6-mer frequency, TF over GST control)
binding signal (ETV5): 1.15 fold enrichment (6-mer frequency, TF over GST control)
binding signal (HSF1): 1.04 fold enrichment (6-mer frequency, TF over GST control)
binding signal (SPIC): 1.18 fold enrichment (6-mer frequency, TF over GST control)
binding signal (ELF4): 1.1 fold enrichment (6-mer frequency, TF over GST control)
binding signal (ELK4): 1.13 fold enrichment (6-mer frequency, TF over GST control)
binding signal (ETV2): 1.31 fold enrichment (6-mer frequency, TF over GST control)
binding signal (ELF3): 1.16 fold enrichment (6-mer frequency, TF over GST control)
binding signal (ETV1): 1.05 fold enrichment (6-mer frequency, TF over GST control)
